This is a sample that favours compounds with a hit; in the whole collection about 19% have one here.
ELG1 DNA repair: qHTS screen for small molecules that inhibit ELG1-dependent DNA repair in human embryonic kidney (HEK293T) cells expressing luciferase-tagged ELG1; HEK293T ELG1-luciferase reporter, luminescence, 16 h; DNA damage induced by 5-fluorouridine; Potency, µM (doses to about 46.1 µM), inactives show top-dose activity change, negative = inhibition, usual class: inhibitors; hit rate 2.3% among 330,000; AID 504467, 2011; also: potency is read from the fitted curve at half-maximal effect; nearly all actives have a fitted effect of over 55% in size
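HEK293T cells expressing luciferase-tagged ELG1 (2,000/well) received 5-Fluorouridine plus compound or DMSO for 16 hr at 37 °C. Luciferase was read by ONE-Glo luminescence after 30 min at room temperature.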
IL1B secr inh: qHTS for Inhibitors of Inflammasome Signaling: IL-1-beta AlphaLISA Primary Screen. THP-1 LPS/ATP IL-1B secretion, AlphaLISA, 16 h; hits give low values. hit rate 4.7% among 360,000. activity change, % at 57.5 µM; in the data active = activity change below about -50%; inconclusive = mostly about -30% to -49%
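THP-1 cells pretreated 1 hr with compounds (up to 57.5 uM final), then stimulated with LPS (250 ng/mL final) plus ATP (1.25 mM final); secreted IL-1B measured by AlphaLISA after 16 hr, decreased signal indicating inhibition.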
DT40 TDP1 no CPT: qHTS for Inhibitors of human tyrosyl-DNA phosphodiesterase 1 (TDP1): qHTS in cells in absence of CPT | DT40 Tdp1-/- hTDP1 cells, no CPT, ATP luminescence, 48 h | Potency, µM (titrated, usually from 46.2 µM), without a hit: top-dose activity change, negative = growth inhibition, hits mostly inhibitors | hit rate 15% among 420,000 | AID 686978, 2013; also: potency is read from the fitted curve at half-maximal effect; nearly all actives have a fitted effect of over 55% in size
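Growth kinetics read by CellTiter-Glo luminescence after ≥48 hr at 37 °C. Cells: DT40 Tdp1-/- stably carrying human TDP1, 400 per well, compound exposure in the absence of CPT (DMSO vehicle).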
TDP1 cell CPT: qHTS for Inhibitors of human tyrosyl-DNA phosphodiesterase 1 (TDP1): qHTS in cells in presence of CPT | hit rate 12% among 420,000 | Potency, µM (doses to about 46.2 µM), for inactives: at the top dose activity change, negative = growth inhibition, most hits filed as inhibitors | chicken DT40 Tdp1-/-;hTDP1 cells + 20 nM CPT, ATP luminescence, 48 h; also: potency is read from the fitted curve at half-maximal effect; nearly all actives have a fitted effect of over 55% in size
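Cell growth measured by CellTiter-Glo luminescence after a minimum 48 h, 37 C compound exposure with 20 nM CPT in Tdp1-knockout DT40 cells stably expressing hTDP1, seeded 400/well; qHTS titration format.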
Giardia kill: Small Molecules that selectively kill Giardia lamblia: qHTS; Giardia lamblia trophozoite viability; AID 540267, 2011; activity change, % at 7.66 µM, hits read low; hit rate 0.15% among 340,000; in the data active = activity change below about -80%; inconclusive = between about -30% and that limit;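 also: parasites exposed to compound for two days anaerobically before the ATP read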
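Media and compound were dispensed first, then trophozoites at 100 cells/well; plates sat 48 hrs at 37 deg C without oxygen before ATP luminescence reagent was added and read after 15-30 min at room temperature.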
TDP1 block: qHTS Assay for Inhibitors of Tyrosyl-DNA Phosphodiesterase (TDP1); hit rate 0.28% among 350,000; Potency, µM (doses to about 130 µM), for inactives: at the top dose activity change, negative = inhibition, hits mostly inhibitors; recombinant TDP1, AlphaScreen DNA substrate cleavage; Tyrosyl-DNA phosphodiesterase 1 (Homo sapiens), Q9NUW8; also: potency is read from the fitted curve at half-maximal effect; nearly all actives have a fitted effect of over 40% in size
Target sequence (Q9NUW8 whole entry, looked up): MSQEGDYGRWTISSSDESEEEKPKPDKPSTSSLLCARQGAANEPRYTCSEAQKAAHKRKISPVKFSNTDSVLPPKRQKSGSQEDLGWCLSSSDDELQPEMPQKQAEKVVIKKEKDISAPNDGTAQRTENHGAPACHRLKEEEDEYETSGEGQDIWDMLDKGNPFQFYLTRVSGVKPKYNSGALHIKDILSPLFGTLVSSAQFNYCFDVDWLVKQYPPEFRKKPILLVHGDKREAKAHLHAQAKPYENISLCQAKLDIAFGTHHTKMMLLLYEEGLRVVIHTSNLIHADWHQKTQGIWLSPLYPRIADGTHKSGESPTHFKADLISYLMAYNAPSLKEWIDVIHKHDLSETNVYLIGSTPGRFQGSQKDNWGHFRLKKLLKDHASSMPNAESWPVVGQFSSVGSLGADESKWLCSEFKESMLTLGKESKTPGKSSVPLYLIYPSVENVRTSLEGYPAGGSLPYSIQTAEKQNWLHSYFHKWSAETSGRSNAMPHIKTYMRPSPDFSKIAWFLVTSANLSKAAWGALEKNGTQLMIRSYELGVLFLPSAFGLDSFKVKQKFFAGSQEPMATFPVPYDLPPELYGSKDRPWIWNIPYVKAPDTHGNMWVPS
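Signal: AlphaScreen proximity between streptavidin donor and anti-FITC acceptor beads on intact substrate. Reaction: Tdp1 1 nM, substrate 15 nM final, 5 min RT after 15 min compound preincubation.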
* marks the source's active call; other numbers are inactive results; ? = inconclusive; · = no result shown. Unless noted, calls follow the shape of the dose curve; as a rule, active = well fitted curve in the direction sought with a large enough effect; inconclusive = small, poorly fitted or top-dose-only effect, or another doubt; inactive = no such curve, though single readings can be large; an effect the other way counts as inactive or inconclusive. % is scaled to controls: 0 for no effect and ±100 for the full control effect.

SMILES	ELG1 DNA repair	IL1B secr inh	DT40 TDP1 no CPT	TDP1 cell CPT	Giardia kill	TDP1 block
COc1ccccc1NS(=O)(=O)c1cc(NC(=O)C(C)C)ccc1N1CCCCC1	-28.4%	-4.6	?	?	4.5	2.7%
O=C(Nc1cccc(F)c1)NC1(C(=O)N2CCOCC2)CCCCC1	3.5%	-11.5	-1.2%	-6.1%	20.7	5.1%
Cc1ccc(C(=O)NNc2ncnc3c2cnn3C)cc1	19.0%	6.5	-6.5%	3.5%	-18.3	1.2%
Cc1cc(=O)c(C(=O)Nc2cccc(C(=O)NC3CC3)c2)nn1-c1ccccc1Cl	6.8%	-54.0*	18.0%	-27.1%	21.1	-1.1%
O=[N+]([O-])c1ccc(/C=C/c2nc3ccc([N+](=O)[O-])cc3[nH]2)cc1	-10.7%	-8.8	4.11µM*	5.8µM*	-20.4	-2.3%
C/C(=N\NC(=S)Nc1cc(S(=O)(=O)N2CCOCC2)ccc1Cl)c1ccccc1F	?	0.0	2.31µM*	3.26µM*	0.4	9.3%
Cc1cc(-n2c(C)nc3ccccc3c2=O)ccc1NC(=O)c1ccc([N+](=O)[O-])cc1	·	·	?	?	·	-2.6%
CC1CC(=Cc2ccc([N+](=O)[O-])cc2)C(=O)O1 (centres undefined)	·	-12.6	-19.4%	0.8%	-4.0	·
COc1ccccc1NC(=O)CSc1nc2nccnc2c(=O)n1CCc1c[nH]c2ccccc12	·	·	14.6µM*	18.4µM*	·	5.2%
C=C(C)n1c(=O)n(Cc2ccccc2C)c2ccccc21	12.4%	0.1	-11.0%	-10.7%	2.8	·
CC1(C(=O)NS(=O)(=O)c2ccccc2C(F)(F)F)CCN1C(=O)CC1CCCC1 (centres undefined)	·	6.4	-5.8%	-12.5%	·	·
Cc1cccc(NS(=O)(=O)c2ccc3c(c2)CCN3C(=O)C2CC2)c1C	·	·	23.1µM*	20.6µM*	·	-7.0%
CCOc1ccccc1CNCC1CCCO1 (centres undefined)	?	5.6	5.4%	2.8%	-10.7	5.4%
COc1ccc2c(c1)c(CC(=O)Nc1cc(C)c(OC)c(C)c1)c(C)n2C(=O)c1ccc(Cl)cc1	·	·	?	?	·	-3.2%
CCOC(=O)c1ccccc1NC(=O)CN(c1ccccc1C)S(C)(=O)=O	9.0%	12.8	16.4µM*	?	-4.4	-0.5%
Cc1cc(OCCN2CCN(S(=O)(=O)c3ccccc3F)CC2)ccc1C(C)C	6.0%	0.0	16.4µM*	20.6µM*	10.3	-2.9%
CCOC(=O)C1CCCN(S(=O)(=O)c2csc(C(N)=O)c2)C1 (centres undefined)	·	·	14.6µM*	?	·	0.0%
CCNc1nc(NCC)nc(N(C)/N=C/c2ccco2)n1	-2.6%	9.5	5.1%	0.9%	-11.4	·
CN(C)S(=O)(=O)c1cccc2c1C(=O)c1ccccc1C2=O	-4.1%	33.4	14.9%	7.7%	-0.7	5.3%
N/C(=N\OC(=O)c1ccc(=O)n(Cc2ccccc2)c1)c1ccccn1	6.1%	3.5	?	?	-8.1	-2.7%
Clc1cccc(Nc2ncnc3ccc(Br)cc23)c1	?	-57.8*	?	25.9µM*	11.0	2.5%
COc1ccccc1-c1ccnc(-n2ncc(C(=O)NC(C)(C)CO)c2C2CC2)n1	·	·	-5.6%	2.6%	·	·
COc1cc(NC(=O)c2cc(-c3ccc(C)cc3)on2)cc(OC)c1OC	18.8%	74.7	?	-14.1%	7.3	·
Cc1ccc(S(=O)(=O)N2CCN(C(=O)COC(=O)COc3ccc(Cl)cc3C)CC2)c(C)c1	·	8.4	-20.4%	-7.0%	-2.7	·
CCn1ccnc1CN(C)Cc1c(C(=O)N2CCCCCCC2)nc2ccc(Cl)cn12	-2.1%	-11.7	?	-20.2%	1.4	4.0%
SMILES	ELG1 DNA repair	IL1B secr inh	DT40 TDP1 no CPT	TDP1 cell CPT	Giardia kill	TDP1 block
Cc1nc(C)c(C(=O)N(c2ccc(F)cc2)C(C(=O)NCC2CCCO2)c2ccccc2)s1 (centres undefined)	-3.0%	0.1	?	2.8%	0.3	5.4%
c1ccc(-c2ccnc3nc(N4CCN(c5ccccc5)CC4)nn23)cc1	-0.7%	-8.7	20.6µM*	18.4µM*	7.7	1.0%
CN(C(=S)NC(=O)C12CC3CC(CC(C3)C1)C2)c1ccc(O)cc1	13.4%	38.2	4.61µM*	5.8µM*	-9.0	4.2%
CC(C)N(CCO)Cc1nc(N2CCOCC2)c2cc(Cl)ccc2n1	·	·	20.6µM*	?	·	·
N#Cc1cccnc1N1CCN(C(C(=O)NC2CCCC2)c2ccco2)CC1 (centres undefined)	·	-10.1	?	-6.1%	·	·
CC(C)(C)c1ccc(OCC(=O)NNC(=O)Cc2cccs2)cc1	-1.8%	1.8	-18.8%	-3.0%	-14.5	6.4%
O=C(c1ccc(Nc2nc3ccccc3n3nnnc23)cc1)N1CCN(c2cccc(C(F)(F)F)c2)CC1	·	·	18.4µM*	?	·	0.0%
COc1ccc(OC)c(CNC(=O)c2ccc(NC(=O)c3nsc4ccccc34)cc2)c1	·	·	18.4µM*	?	·	-2.7%
CN(CC(O)Cn1cnc2c1c(=O)n(C)c(=O)n2C)c1ccccc1 (centres undefined)	-15.4%	0.0	?	-10.4%	-20.7	3.0%
CCCCN1C(=O)c2[nH]nc(-c3ccccc3O)c2C1c1ccc(OCc2ccccc2)c(OC)c1 (centres undefined)	·	·	20.6µM*	?	·	8.6%
COc1ccc(-c2cc3c(=O)n(CC(=O)NCCCN4CCC(N5CCCCC5)CC4)ncn3n2)cc1	?	-11.5	?	14.6µM*	-21.8	1.8%
CCn1cc(C(=O)O)c(=O)c2cc(F)c(N3CCN(C(=S)Nc4ccc(OC)cc4)CC3)cc21	-15.7%	?	?	?	13.0	·
CN(C)c1ccc(C(=O)NNC(=O)C23CC4CC(CC(C4)C2)C3)cc1	?	-17.1	?	0.5%	7.3	1.2%
COC(=O)c1ccc(CSc2nc3ccccc3c(=O)n2C)o1	2.6%	?	?	14.6µM*	2.9	9.6%
COc1cccc(C(=O)O/N=C(\N)c2ccccn2)c1OC	?	-4.7	7.31µM*	?	12.4	·
CCCCCc1ccc(-c2cn(CC3CCCCC3)nn2)cc1	-5.9%	11.5	8.91µM*	?	-25.8	·
COc1cccc(CNC(=O)Cc2ccc(-n3c(=O)[nH]c4ccccc4c3=O)cc2)c1	-13.2%	23.8	3.26µM*	4.61µM*	17.8	-2.7%
Cc1ccc2cc(CN(CCCO)S(=O)(=O)c3cccc4nsnc34)c(=O)[nH]c2c1	9.2µM*	1.0	-16.4%	?	13.2	3.6%
COc1ccc(NC(=O)c2cccc(N3C(=O)C4CC=C(C)CC4C3=O)c2)c(OC)c1 (centres undefined)	?	21.5	11.6µM*	?	-29.0	·
